Where a name gives a salt, the structure may show the parent alone. ± gives the standard deviation of the averaged measurements.
Legend:
[1] = tested on: Saccharomyces cerevisiae BY4741 SeMeCo community; test: mean cell size (pixel area) (pixels); higher = larger cells; conditions: 10 µM; 24 h; SM minimal medium
Outline: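 Yeast cells were fixed with paraformaldehyde, imaged by automated confocal microscopy and analysed in Harmony to obtain mean cell pixel area per well. They came from a four-plasmid fluorescent Saccharomyces cerevisiae BY4741 community, each plasmid complementing one auxotrophy and carrying a fluorescent marker. Before imaging, 70 µl of culture at OD600 = 0.3 was incubated for 24 h in SM medium in 384-well plates predosed acoustically with drug (final 10 µM). Values are means of 3 replicates. Same SeMeCo high-content imaging drug screen: Selleck FDA-approved drugs at 10 µM, 24 h in SM medium, 384-well plates, 3 replicates.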

[2] = tested on: Saccharomyces cerevisiae BY4741 SeMeCo community; test: z-score of prototroph abundance vs DMSO median; higher = larger share of this subpopulation than in DMSO controls; conditions: 10 µM; 24 h; SM minimal medium; subpopulation (auxotrophy): Prototroph
Outline: (§1)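 Four plasmids, each restoring a single auxotrophy and encoding a distinct fluorescent protein, were carried by a Saccharomyces cerevisiae BY4741 community. After overnight growth to OD600 1.0 and dilution to 0.3, 70 µl per well was grown for 24 h in minimal SM medium on 384-well plates acoustically predosed with library drugs at 10 µM final. Following paraformaldehyde fixation, automated confocal microscopy was used, with single-auxotroph fluorescent strains defining thresholds and autofluorescence correction. Subpopulation abundance was then scored as a z-score against the vehicle-well median.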

[3] = tested on: Saccharomyces cerevisiae BY4741 SeMeCo community; test: z-score of subpopulation abundance vs DMSO median, subpopulation auxotrophic for M; higher = larger share of this subpopulation than in DMSO controls; conditions: 10 µM; 24 h; SM minimal medium; subpopulation (auxotrophy): M
Outline: as §1

[4] = tested on: Saccharomyces cerevisiae BY4741 SeMeCo community; test: z-score of subpopulation abundance vs DMSO median, subpopulation auxotrophic for L; higher = larger share of this subpopulation than in DMSO controls; conditions: 10 µM; 24 h; SM minimal medium; subpopulation (auxotrophy): L
Outline: as §1

[5] = tested on: Saccharomyces cerevisiae BY4741 SeMeCo community; test: z-score of subpopulation abundance vs DMSO median, subpopulation auxotrophic for U; higher = larger share of this subpopulation than in DMSO controls; conditions: 10 µM; 24 h; SM minimal medium; subpopulation (auxotrophy): U
Outline: as §1

[6] = tested on: Saccharomyces cerevisiae BY4741 SeMeCo community; test: z-score of subpopulation abundance vs DMSO median, subpopulation auxotrophic for H; higher = larger share of this subpopulation than in DMSO controls; conditions: 10 µM; 24 h; SM minimal medium; subpopulation (auxotrophy): H
Outline: as §1

[7] = tested on: Saccharomyces cerevisiae BY4741 SeMeCo community; test: z-score of subpopulation abundance vs DMSO median, subpopulation auxotrophic for LU; higher = larger share of this subpopulation than in DMSO controls; conditions: 10 µM; 24 h; SM minimal medium; subpopulation (auxotrophy): LU
Outline: as §1

[8] = tested on: Saccharomyces cerevisiae BY4741 SeMeCo community; test: z-score of subpopulation abundance vs DMSO median, subpopulation auxotrophic for LM; higher = larger share of this subpopulation than in DMSO controls; conditions: 10 µM; 24 h; SM minimal medium; subpopulation (auxotrophy): LM
Outline: as §1

[9] = tested on: Saccharomyces cerevisiae BY4741 SeMeCo community; test: z-score of subpopulation abundance vs DMSO median, subpopulation auxotrophic for HM; higher = larger share of this subpopulation than in DMSO controls; conditions: 10 µM; 24 h; SM minimal medium; subpopulation (auxotrophy): HM
Outline: as §1

[10] = tested on: Saccharomyces cerevisiae BY4741 SeMeCo community; test: z-score of subpopulation abundance vs DMSO median, subpopulation auxotrophic for UM; higher = larger share of this subpopulation than in DMSO controls; conditions: 10 µM; 24 h; SM minimal medium; subpopulation (auxotrophy): UM
Outline: as §1

[11] = tested on: Saccharomyces cerevisiae BY4741 SeMeCo community; test: z-score of subpopulation abundance vs DMSO median, subpopulation auxotrophic for HLU; higher = larger share of this subpopulation than in DMSO controls; conditions: 10 µM; 24 h; SM minimal medium; subpopulation (auxotrophy): HLU
Outline: as §1

[12] = tested on: Saccharomyces cerevisiae BY4741 SeMeCo community; test: z-score of subpopulation abundance vs DMSO median, subpopulation auxotrophic for HLM; higher = larger share of this subpopulation than in DMSO controls; conditions: 10 µM; 24 h; SM minimal medium; subpopulation (auxotrophy): HLM
Outline: as §1

[13] = tested on: Saccharomyces cerevisiae BY4741 SeMeCo community; test: z-score of subpopulation abundance vs DMSO median, subpopulation auxotrophic for HUM; higher = larger share of this subpopulation than in DMSO controls; conditions: 10 µM; 24 h; SM minimal medium; subpopulation (auxotrophy): HUM
Outline: as §1

[14] = tested on: Saccharomyces cerevisiae BY4741 SeMeCo community; test: z-score of subpopulation abundance vs DMSO median, subpopulation auxotrophic for LUM; higher = larger share of this subpopulation than in DMSO controls; conditions: 10 µM; 24 h; SM minimal medium; subpopulation (auxotrophy): LUM
Outline: as §1

[15] = tested on: Saccharomyces cerevisiae BY4741 SeMeCo community; test: z-score of subpopulation abundance vs DMSO median, subpopulation auxotrophic for HLUM; higher = larger share of this subpopulation than in DMSO controls; conditions: 10 µM; 24 h; SM minimal medium; subpopulation (auxotrophy): HLUM
Outline: as §1

[16] = tested on: Saccharomyces cerevisiae BY4741 SeMeCo community; test: z-score of subpopulation abundance vs DMSO median, subpopulation auxotrophic for HU; higher = larger share of this subpopulation than in DMSO controls; conditions: 10 µM; 24 h; SM minimal medium; subpopulation (auxotrophy): HU
Outline: as §1

[17] = tested on: Saccharomyces cerevisiae BY4741 SeMeCo community; test: z-score of subpopulation abundance vs DMSO median, subpopulation auxotrophic for HL; higher = larger share of this subpopulation than in DMSO controls; conditions: 10 µM; 24 h; SM minimal medium; subpopulation (auxotrophy): HL
Outline: as §1

SMILES	mean cell size [1]	z-score of prototroph abundance [2]	z-score of subpopulation abundance [3]	z-score of subpopulation abundance [4]	z-score of subpopulation abundance [5]	z-score of subpopulation abundance [6]	z-score of subpopulation abundance [7]	z-score of subpopulation abundance [8]	z-score of subpopulation abundance [9]	z-score of subpopulation abundance [10]	z-score of subpopulation abundance [11]	z-score of subpopulation abundance [12]	z-score of subpopulation abundance [13]	z-score of subpopulation abundance [14]	z-score of subpopulation abundance [15]	z-score of subpopulation abundance [16]	z-score of subpopulation abundance [17]
CN1CC2c3ccccc3Oc3ccc(Cl)cc3C2C1 (configuration not stated) [Asenapine maleate]	12.34 ± 0.11	0.14	-0.45	1.05	-0.5	-0.64	0.61	0.5	-0.76	-0.2	0.37	-0.53	0.01	0.42	0.32		
CC1=C(C(=O)O)N2C(=O)[C@@H](NC(=O)[C@H](N)C3=CCC=CC3)[C@H]2SC1 [Cephradine monohydrate]	11.9 ± 0.16	0.03	-0.02	-0.33		-0.1	0.27	-0.77	-0.39	0.58	-0.12	0.11	-0.61	-0.79	0.01	0.11	-0.62
CCCCc1oc2ccccc2c1C(=O)c1cc(I)c(OCCN(CC)CC)c(I)c1 [Amiodarone HCl]	11.3 ± 0.26	-5.29	9.41	-2.82		1.97	-1.37	1.3	3.86	9.26	4.05	5.74	4.79	6.07	5.2		3.55
COC(=O)Nc1nc2cc(C(=O)c3ccccc3)ccc2[nH]1 [Mebendazole]	12.07 ± 0.077		-0.56	0.37		1.06	0.33	1.32	1.02	1.89	-0.05	1.83	1.64	0.4	1.44		0.26
CN1CCc2cc3c(cc2C(=O)Cc2ccc4c(c2C1)OCO4)OCO3 [Protopine]	12.2 ± 0.13	-0.56	-0.25	1.72		0.05	1.45	1.78	-0.3	-0.23	0.88	0.14	0.19		0.9	-0.45	1.17
Nc1ccc2cc3ccc(N)cc3nc2c1 [Proflavine Hemisulfate]	12.06 ± 0.0063	5.49	6.69	-8.37		5.37	-9.25	-5.03	6.84	-8.07	-4.5	-2.37	-4.39	-5.16	-2.15	-6.91	-4.25
CN1CCN(C2=Nc3ccccc3Oc3ccc(Cl)cc32)CC1 [Loxapine Succinate]	12.4 ± 0.17	-0.71	-0.12	1.71	0.78	0.08	1.85	0.87	0.14		0.59	0.21	-0.1	1.15	0.78		1.02
c1ccc(-c2ccc(C(c3ccccc3)n3ccnc3)cc2)cc1 (configuration not stated) [Bifonazole]	12.65 ± 0.082	-0.9	3.3	-1.29	-0.36		-0.8	0.64	-0.61	0.46	0.9	2.32	0.21		2.46		1.27
C#C[C@]1(O)CC[C@H]2[C@@H]3CCC4=CCCC[C@@H]4[C@H]3C(=C)C[C@@]21CC [Desogestrel]	12.3 ± 0.29		-0.11	-0.12		0.78	0.22	-0.94	-0.05	-1.41	0.73	-0.87	-0.05	-0.72	-0.48	-0.11	0.58
CCCc1nn(C)c2c(=O)[nH]c(-c3cc(S(=O)(=O)N4CCN(C)CC4)ccc3OCC)nc12 [Sildenafil Citrate]	12.4 ± 0.22	0.12	0.03	-0.61		-0.22	0.51	-0.26	0.01		0.14	-0.32	-0.06	-0.09	-0.32	-0.23	-0.89
CN1[C@@H]2CC[C@H]1C[C@@H](OC(=O)c1c[nH]c3ccccc13)C2 [Tropisetron HCl]	12.57 ± 0.083	-1	1.04	0.79	-0.06	-0.68	1	1.09	0.26	0.28	0.2	-0.38	0.19	0.15	1.3		-0.91
CN1C(C(=O)Nc2ccccn2)=C(O)c2ccccc2S1(=O)=O [Piroxicam]	12.79 ± 0.11	1.29	-0.1	-0.78			-0.71	-1.45	-0.94	-0.3	-1.14	-0.68	-0.89		-0.92	-0.6	-0.37
NC1CCN(c2nc3c(cc2F)c(=O)c(C(=O)O)cn3-c2ccc(F)cc2F)C1 (configuration not stated) [Tosufloxacin p-Toluenesulfonate Hydrate]	12.3 ± 0.29	0.74	-0.77	-0.11		0.41	-0.88	-0.53	-0.46		0.67	-0.56	-0.83	-0.71	-0.36	-0.62	-0.52
CC[C@H]1OC(=O)[C@H](C)[C@@H](O[C@H]2C[C@@](C)(OC)[C@@H](O)[C@H](C)O2)[C@H](C)[C@@H](O[C@@H]2O[C@H](C)C[C@H](N(C)C)[C@H]2O)[C@](C)(O)C[C@@H](C)CN(C)[C@H](C)[C@@H](O)[C@]1(C)O [Azithromycin]	12.5 ± 0.14	-0.03	-0.81	0.82	-0.41	-0.15	0.14	0.27	-0.55	-0.55	-0.06	0.46	0.11	0.31	0.36		-0.27
CN(Cc1cnc2nc(N)nc(N)c2n1)c1ccc(C(=O)N[C@@H](CCC(=O)O)C(=O)O)cc1 [Methotrexate]	15.5 ± 0.33	-1.88	-4.24	-0.82	-2.91	8.39	-1.77	1.07	6.94	-4.22	4.61	8.99	0	0.73	6.15		6.68

— the supplement of paper PMC8975748
